Compounds without any hit were thinned out: in the full panel of roughly 79,000, 15% have a hit. Activity calls are given as the source filed them. No stated cut-off is given here; in the data, active means growth inhibition above about 70%; inactive means the rest.
What was measured:
[1] = NCI Yeast Anticancer Drug Screen. Data for the rad52 strain (AID 147);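 further: 0% = growth of vehicle-treated control cultures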; details: S. cerevisiae rad52 mutant growth inhibition, active compounds read high
Procedure, shortened: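 Genetically altered yeast (DNA damage repair defect) treated with compound; inhibition calculated relative to vehicle.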

[2] = NCI Yeast Anticancer Drug Screen. Data for the wt1 strain (AID 149);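 further: 0% = growth of vehicle-treated wt1 cultures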; details: S. cerevisiae wt1 strain (SPY 50644) growth inhibition, active compounds read high
Procedure, shortened: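 Each compound is tested on wt1 yeast and the loss of growth versus vehicle gives the inhibition value.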

[3] = NCI Yeast Anticancer Drug Screen. Data for the rad50EPP+ strain (AID 151);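 further: 0% = growth of vehicle-treated control cultures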; details: S. cerevisiae rad50 mutant strain, active compounds read high
Procedure, shortened: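 Strain rad50EPP+; compound exposure; % growth inhibition vs vehicle.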

[4] = NCI Yeast Anticancer Drug Screen. Data for the mgt1 strain (AID 153); details: S. cerevisiae mgt1 mutant growth inhibition, active compounds read high
Procedure, shortened: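 Read-out: yeast growth inhibition vs vehicle control. Strain mgt1, drawn from a panel altered in DNA damage repair or cell cycle control.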

[5] = NCI Yeast Anticancer Drug Screen. Data for the mec2-1 strain (AID 157); details: S. cerevisiae mec2-1 strain, active compounds read high
Procedure, shortened: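 Cells of the genetically defined mec2-1 yeast strain are incubated with test compound. Inhibition of growth is calculated against vehicle-treated controls.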

[6] = NCI Yeast Anticancer Drug Screen. Data for the rad14 strain (AID 159);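 further: 0% = growth of vehicle-treated control cultures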; details: S. cerevisiae rad14 strain growth inhibition, active compounds read high
Procedure, shortened: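 Inhibition of growth is reported for a repair-deficient yeast mutant following compound treatment, calculated relative to cultures that received vehicle.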

[7] = NCI Yeast Anticancer Drug Screen. Data for the sgs1 mgt1 strain (AID 161);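 further: 0% = growth of cultures given vehicle only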; details: S. cerevisiae sgs1 mgt1 strain, active compounds read high
Procedure, shortened: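 Read-out: growth inhibition vs vehicle controls. Cells: mutant yeast strain deficient in DNA damage repair.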

[8] = NCI Yeast Anticancer Drug Screen. Data for the CLN2oe strain (AID 163);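 further: 0% = growth of vehicle-only control cultures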; details: S. cerevisiae CLN2oe strain, active compounds read high
Procedure, shortened: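 Strain altered in cell-cycle control, incubated with compound; growth compared to solvent-treated controls.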

[9] = NCI Yeast Anticancer Drug Screen. Data for the cln2 rad14 strain (AID 165);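 further: 0% = growth equal to vehicle treated cultures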; details: S. cerevisiae cln2 rad14 strain, active compounds read high
Procedure, shortened: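 The screen exposed genetically defined yeast (cln2 rad14) to test compounds and scored growth inhibition relative to vehicle-treated controls.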

[10] = NCI Yeast Anticancer Drug Screen. Data for the wt2 strain (AID 169); details: S. cerevisiae wt2 strain growth inhibition, active compounds read high
Procedure, shortened: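 Steps: yeast strain treated with compound; growth recorded; inhibition calculated relative to cultures given vehicle alone.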

[11] = NCI Yeast Anticancer Drug Screen. Data for the mlh1 strain (AID 171);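 further: 0% = growth of vehicle-treated control cultures of the same strain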; details: S. cerevisiae mlh1 strain growth inhibition, active compounds read high
Procedure, shortened: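 Yeast screen: mutant strain plus compound, growth scored against vehicle control wells.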

[12] = NCI Yeast Anticancer Drug Screen. Data for the mlh1 rad18 strain (AID 175); details: S. cerevisiae mlh1 rad18 strain growth inhibition, active compounds read high
Procedure, shortened: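 Compound-treated yeast growth, normalised to vehicle controls. Strain bears defined DNA repair mutations.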

[13] = NCI Yeast Anticancer Drug Screen. Data for the rad18 strain (AID 177); details: S. cerevisiae rad18 mutant growth inhibition, active compounds read high
Procedure, shortened: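 Inhibition values reflect reduced yeast growth compared with vehicle-treated controls, using a strain engineered with a DNA damage repair defect.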

[14] = NCI Yeast Anticancer Drug Screen. Data for the rad50 strain (AID 155);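 further: 0% = growth of vehicle-only cultures of the same strain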; details: S. cerevisiae rad50 strain growth inhibition, active compounds read high
Procedure, shortened: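 Vehicle-treated cultures provide the reference for the growth inhibition reported for compound-exposed, repair-deficient yeast.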

[15] = NCI Yeast Anticancer Drug Screen. Data for the bub3 strain (AID 167); details: S. cerevisiae bub3 mutant strain, active compounds read high
Procedure, shortened: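 Mutant yeast screening strain plus compound; vehicle-treated cultures serve as the 0% inhibition reference.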

[16] = NCI Yeast Anticancer Drug Screen. Data for the sgs1 strain (AID 173);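 further: 0% = growth of vehicle-only control cultures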; details: S. cerevisiae sgs1 mutant, active compounds read high
Procedure, shortened: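 Inhibition of yeast growth served as the measure. The mutant strain was treated with each compound, and growth was normalised to cultures receiving vehicle alone.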

[17] = at 5.0 µM (retest, dose inferred, filed as 0.5)
[18] = at 50.0 µM (retest, dose inferred, filed as 5.0)

Measured: growth inhibition

CN(CC(=O)O)c1ccc(/C=C/c2ccnc3ccccc23)cc1
active: [3]; at 100.0 µM 83% | [7]; [18] 80% | [12]; [18] 88% | [13]; at 33.0 µM 78% | [13]; at 100.0 µM 91%
inactive: [1]; at 1.2 µM -3% | [1]; at 3.7 µM -5% | [1]; at 11.0 µM -2% | [1]; at 33.0 µM 13% | [1]; at 100.0 µM 41% | [2]; at 1.2 µM -2% | [2]; at 3.7 µM -3% | [2]; at 11.0 µM -4% | [2]; at 33.0 µM -8% | [2]; at 100.0 µM -6% | [3]; at 1.2 µM -9% | [3]; at 3.7 µM 3% | [3]; at 11.0 µM 8% | [3]; at 33.0 µM 35% | [4]; at 1.2 µM 0% | [4]; at 3.7 µM 0% | [4]; at 11.0 µM -2% | [4]; at 33.0 µM -2% | [4]; at 100.0 µM 39% | [5]; at 1.2 µM -5% | [5]; at 3.7 µM -4% | [5]; [17] 6% | [5]; at 11.0 µM -5% | [5]; at 33.0 µM -3% | [5]; [18] 12% | [5]; at 50.0 µM 33.5% | [5]; at 100.0 µM 16% | [6]; at 1.2 µM -3% | [6]; at 3.7 µM -5% | [6]; at 11.0 µM -2% | [6]; at 33.0 µM 6% | [6]; at 100.0 µM 32% | [7]; [17] 5% | [7]; at 50.0 µM 59.2% | [8]; at 1.2 µM -3% | [8]; at 3.7 µM -4% | [8]; at 11.0 µM -9% | [8]; at 33.0 µM -15% | [8]; at 100.0 µM -12% | [9]; [17] -2% | [9]; [18] 22% | [9]; at 50.0 µM -46.4% | [10]; at 1.2 µM -4% | [10]; at 3.7 µM -4% | [10]; at 11.0 µM -5% | [10]; at 33.0 µM -3% | [10]; at 100.0 µM 37% | [11]; at 1.2 µM -1% | [11]; at 3.7 µM 2% | [11]; at 11.0 µM 3% | [11]; at 33.0 µM 7% | [11]; at 100.0 µM 41% | [12]; [17] 30% | [12]; at 50.0 µM 50.4% | [13]; at 1.2 µM 1% | [13]; at 3.7 µM 5% | [13]; at 11.0 µM 10%

O=C1CC(=O)N(C2CCCCC2)C(=O)N1c1ccccc1S(=O)(=O)Oc1ccccc1
inactive: [1]; at 1.2 µM 1% | [1]; at 3.7 µM 3% | [1]; at 11.0 µM 4% | [1]; at 33.0 µM 24% | [1]; at 100.0 µM 64% | [2]; at 1.2 µM 1% | [2]; at 3.7 µM -5% | [2]; at 11.0 µM -14% | [2]; at 33.0 µM 12% | [2]; at 100.0 µM 51% | [3]; at 1.2 µM -22% | [3]; at 3.7 µM -19% | [3]; at 11.0 µM -16% | [3]; at 33.0 µM 2% | [3]; at 100.0 µM -49% | [14]; at 1.2 µM -12% | [14]; at 3.7 µM -3% | [14]; [17] 66% | [14]; at 11.0 µM -12% | [14]; at 33.0 µM 5% | [14]; at 50.0 µM 38.6% | [14]; at 100.0 µM 33% | [5]; at 1.2 µM 11% | [5]; at 3.7 µM 0% | [5]; [17] 69% | [5]; at 11.0 µM -18% | [5]; at 33.0 µM 13% | [5]; at 50.0 µM 41% | [5]; at 100.0 µM 36% | [6]; at 1.2 µM -18% | [6]; at 3.7 µM -22% | [6]; at 11.0 µM -26% | [6]; at 33.0 µM -18% | [6]; at 100.0 µM 18% | [7]; [17] 3% | [7]; [18] 31% | [7]; at 50.0 µM 54.4% | [8]; at 1.2 µM 6% | [8]; at 3.7 µM -1% | [8]; at 11.0 µM 7% | [8]; at 33.0 µM 43% | [9]; [17] 60% | [9]; at 50.0 µM 68% | [15]; at 1.2 µM -13% | [15]; at 3.7 µM 0% | [15]; [17] 25% | [15]; at 11.0 µM 2% | [15]; at 33.0 µM 7% | [15]; [18] 42% | [15]; at 50.0 µM 58.4% | [15]; at 100.0 µM 32% | [10]; at 1.2 µM 0% | [10]; at 3.7 µM -33% | [10]; at 11.0 µM -27% | [10]; at 33.0 µM -3% | [10]; at 100.0 µM 41% | [11]; at 1.2 µM -10% | [11]; at 3.7 µM -19% | [11]; at 11.0 µM -11% | [11]; at 33.0 µM 7% | [11]; at 100.0 µM 46% | [16]; at 1.2 µM -7% | [16]; at 3.7 µM -5% | [16]; at 11.0 µM -1% | [16]; at 33.0 µM 20% | [16]; at 100.0 µM 56%
active: [14]; [18] 99% | [5]; [18] 99% | [8]; at 100.0 µM 72% | [9]; [18] 80%

Cc1ccc2occ/c(=N\Nc3ccccc3)c2c1
active: [14]; at 50.0 µM 73.8% | [7]; [18] 70% | [7]; at 50.0 µM 82.5% | [15]; [18] 70% | [15]; at 50.0 µM 87.8% | [15]; at 100.0 µM 70%
inactive: [1]; at 1.2 µM -3% | [1]; at 3.7 µM -4% | [1]; at 11.0 µM 8% | [1]; at 33.0 µM 33% | [1]; at 100.0 µM 39% | [2]; at 1.2 µM 2% | [2]; at 3.7 µM -5% | [2]; at 11.0 µM 4% | [2]; at 33.0 µM 11% | [2]; at 100.0 µM 16% | [3]; at 1.2 µM 1% | [3]; at 3.7 µM -3% | [3]; at 11.0 µM 4% | [3]; at 33.0 µM 58% | [3]; at 100.0 µM 55% | [14]; at 1.2 µM 5% | [14]; at 3.7 µM -7% | [14]; [17] -16% | [14]; at 11.0 µM 6% | [14]; at 33.0 µM 57% | [14]; [18] 31% | [14]; at 100.0 µM 58% | [5]; at 1.2 µM -4% | [5]; at 3.7 µM -4% | [5]; [17] -11% | [5]; at 11.0 µM -2% | [5]; at 33.0 µM 17% | [5]; [18] 23% | [5]; at 50.0 µM 52.7% | [5]; at 100.0 µM 24% | [6]; at 1.2 µM -2% | [6]; at 3.7 µM -2% | [6]; at 11.0 µM -4% | [6]; at 33.0 µM 39% | [6]; at 100.0 µM 45% | [7]; [17] -1% | [8]; at 1.2 µM -9% | [8]; at 3.7 µM -7% | [8]; at 11.0 µM 5% | [8]; at 33.0 µM -1% | [8]; at 100.0 µM 12% | [9]; [17] -21% | [9]; [18] -23% | [9]; at 50.0 µM -23.1% | [15]; at 1.2 µM -4% | [15]; at 3.7 µM -4% | [15]; [17] -4% | [15]; at 11.0 µM -4% | [15]; at 33.0 µM 64% | [10]; at 1.2 µM -2% | [10]; at 3.7 µM -4% | [10]; at 11.0 µM 7% | [10]; at 33.0 µM 55% | [10]; at 100.0 µM 57% | [11]; at 1.2 µM -1% | [11]; at 3.7 µM -5% | [11]; at 11.0 µM -1% | [11]; at 33.0 µM 59% | [11]; at 100.0 µM 63% | [16]; at 1.2 µM -1% | [16]; at 3.7 µM -4% | [16]; at 11.0 µM 4% | [16]; at 33.0 µM 53% | [16]; at 100.0 µM 57% | [12]; [17] -5% | [12]; [18] 52% | [12]; at 50.0 µM 68.3% | [13]; at 1.2 µM -2% | [13]; at 3.7 µM -1% | [13]; at 11.0 µM 7% | [13]; at 33.0 µM 62% | [13]; at 100.0 µM 64%
